Laboratory results published in PubChem BioAssay (NCI).
Compounds without any hit were thinned out: in the full panel of roughly 79,000, 15% have a hit. Values without a mark were called inactive. Active and inactive are the calls of the source. No stated cut-off is given here; in the data, active means growth inhibition above about 70%; inactive means the rest.

What was measured:
[1] = NCI Yeast Anticancer Drug Screen. Data for the rad50 strain (AID 155);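 further: 0% = growth of vehicle-only cultures of the same strain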; details: S. cerevisiae rad50 strain growth inhibition, hits give high values
How it was run: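 Inhibition values express reduced yeast growth in compound-treated cultures relative to vehicle-treated controls.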

[2] = NCI Yeast Anticancer Drug Screen. Data for the mec2-1 strain (AID 157); details: S. cerevisiae mec2-1 strain, hits give high values
How it was run: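 Yeast mec2-1 mutant treated with compound. Readout: growth inhibition vs vehicle controls.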

[3] = NCI Yeast Anticancer Drug Screen. Data for the sgs1 mgt1 strain (AID 161);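 further: 0% = growth of cultures given vehicle only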; details: S. cerevisiae sgs1 mgt1 strain, hits give high values
How it was run: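 Read-out: growth inhibition vs vehicle controls. Cells: mutant yeast strain deficient in DNA damage repair.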

[4] = NCI Yeast Anticancer Drug Screen. Data for the cln2 rad14 strain (AID 165);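 further: 0% = growth equal to vehicle treated cultures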; details: S. cerevisiae cln2 rad14 strain, hits give high values
How it was run: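 cln2 rad14 yeast strain; compound exposure; growth inhibition read vs vehicle controls.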

[5] = NCI Yeast Anticancer Drug Screen. Data for the bub3 strain (AID 167); details: S. cerevisiae bub3 mutant strain, hits give high values
How it was run: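 Steps: expose the mutant yeast strain to compound; grow alongside vehicle-treated cultures; measure growth; express inhibition against the vehicle cultures.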

[6] = NCI Yeast Anticancer Drug Screen. Data for the mlh1 rad18 strain (AID 175); details: S. cerevisiae mlh1 rad18 strain growth inhibition, hits give high values
How it was run: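 Yeast w/ defined DNA-repair lesions; compound exposure; growth vs vehicle controls → % inhibition.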

[7] = at 5.0 µM (retest, dose inferred, filed as 0.5)
[8] = at 50.0 µM (retest, dose inferred, filed as 5.0)

Structure (SMILES) | growth inhibition [1, 7] | growth inhibition [1, 8] | growth inhibition ([1]; at 50.0 µM) | growth inhibition [2, 7] | growth inhibition [2, 8] | growth inhibition ([2]; at 50.0 µM) | growth inhibition [3, 7] | growth inhibition [3, 8] | growth inhibition ([3]; at 50.0 µM) | growth inhibition [4, 7] | growth inhibition [4, 8] | growth inhibition ([4]; at 50.0 µM) | growth inhibition [5, 7] | growth inhibition [5, 8] | growth inhibition ([5]; at 50.0 µM) | growth inhibition [6, 7] | growth inhibition [6, 8] | growth inhibition ([6]; at 50.0 µM)
Cc1nnc(NS(=O)(=O)c2ccc(N=Nc3cc(N=Nc4ccc(S(=O)(=O)Nc5nnc(C)s5)cc4)c4c(NC(=O)C(Cl)Cl)cccc4c3OC(=O)C(Cl)Cl)cc2)s1 (tested in a mixture with another compound) | 90% (active) | -11% | 51.8% | 92% (active) | 24% | 53.6% | 89% (active) | -9% | 69.5% | 90% (active) | 6% | 65.8% | 91% (active) | -3% | 58.2% | 80% (active) | -44% | 79.5% (active)
O=NN(CCCl)C(=O)Nc1cc(=O)[nH]c(SCc2ccccc2)n1 | -23% | 52% | 8.95% | 3% | 10% | -3.6% | -10% | 33% | 4.7% | 14% | 12% | 45.5% | 5% | 30% | 16.9% | -11% | 70% (active) | 66.5%
CCCCP(CCCC)(CCCC)=C(C(=O)OC)C(C(=O)OC)=C1SC(C(=O)OC)=C(C(=O)OC)S1 | 18% | 39% | -4.9% | 4% | 16% | 10.3% | 63% | 26% | -9.3% | 47% | 38% | 13.1% | 79% (active) | 47% | -7.6% | 23% | 51% | 4.8%
Cc1ccccc1N=Nc1sc(N)nc1-c1ccccc1 | -6% | 94% (active) | 33.5% | 8% | 98% (active) | 22.2% | -2% | 95% (active) | 54.8% | -1% | 88% (active) | -4.85% | -7% | 98% (active) | 30.6% | -1% | 95% (active) | 43.7%
C=C1CCCCC1C(C(=O)O)(c1ccccc1)c1ccccc1 (configuration not stated) | 77% (active) | 98% (active) | 98.7% (active) | 71% (active) | 99% (active) | 99.3% (active) | 79% (active) | 99% (active) | 99.3% (active) | 72% (active) | 99% (active) | 99.3% (active) | 51% | 99% (active) | 98.2% (active) | 92% (active) | 99% (active) | 99.5% (active)
CSC1=Nc2ccccc2SC(c2ccccc2)C1c1ccccc1 (configuration not stated) | 4% | 14% | 20.1% | 0% | 15% | 29.3% | 6% | 17% | 67% | -3% | -9% | 84.7% (active) | 5% | 7% | 53.3% | 3% | 8% | 63.9%
COC(=O)/C(=C\c1cn(C(C)=O)c2ccccc12)P(=O)(OC)OC | 9% | 21% | 41.8% | 5% | 70% (active) | 62.6% | 2% | 51% | 70.8% (active) | 31% | 38% | 63.9% | -24% | 73% (active) | 78.5% (active) | 16% | 69% | 75.8% (active)
CC(C)(C)C1=CC(=CC=C2C=CN(CCO)C=C2)C=C(C(C)(C)C)C1=O | -2% | 98% (active) | 29.1% | 0% | 28% | 35.5% | -3% | 51% | 24.6% | 0% | 60% | 31.8% | -5% | 28% | 31.6% | -6% | 73% (active) | 97% (active)
CCCCN(CCCC)CCCCCCNc1cc(OC)cc2cccnc12 | 4% | 32% | 98.2% (active) | 1% | 14% | 98.6% (active) | 3% | 13% | 99% (active) | 5% | 39% | 98.1% (active) | 9% | 30% | 99% (active) | -4% | 9% | 98.7% (active)
CCCCOC(=O)C(C)OC(=O)NNc1ccccc1 (configuration not stated) | 10% | 51% | 48.2% | 0% | 12% | 36% | 1% | 39% | 36% | 7% | 34% | 36.7% | 9% | 88% (active) | 99% (active) | 6% | 87% (active) | 67%
Cc1ccc(NC(=O)Oc2ccc(OC(=O)Cc3ccccc3)cc2)cc1NC(=O)Oc1ccc(OC(=O)Cc2ccccc2)cc1 | 10% | 97% (active) | 99.2% (active) | 43% | 94% (active) | 99.4% (active) | 2% | 89% (active) | 99.2% (active) | 10% | 93% (active) | 98.2% (active) | 15% | 98% (active) | 99% (active) | 2% | 98% (active) | 99.1% (active)
Cc1ccc(S(=O)(=O)NNc2nc(N3CCOCC3)nc(N3CCOCC3)n2)cc1 | 1% | -4% | 28.1% | 2% | 2% | 15.4% | 10% | 6% | 63% | 3% | -8% | 70.6% (active) | -1% | -1% | 17.9% | 0% | -4% | 26.3%
COc1ccc2c(ccc[n+]2CC(=O)c2ccc(-c3ccccc3)cc2)c1 | -24% | 5% | 13.1% | -5% | -1% | 14.8% | -20% | 24% | 2.75% | -2% | 5% | -12.8% | 3% | 8% | -2.75% | -3% | 12% | 40%
CN(CCCN(CCO)CCO)C1CC(C)(C)N(O)C(C)(C)C1 | 16% | -4% | -4.5% | -1% | 3% | -9.7% | 7% | 10% | -3.5% | -2% | 5% | 14.7% | -3% | 2% | -8.9% | 1% | 9% | 7.2%
C=C1CC(c2ccc(OCCCN3C(=O)c4ccccc4C3=O)cc2)OC1=O (configuration not stated) | 33% | 71% (active) | 10.1% | 30% | 82% (active) | -3.6% | 28% | 67% | 15% | 23% | 63% | 29.1% | 33% | 80% (active) | 8.8% | 34% | 86% (active) | -6%
[O-][n+]1c2c(cc3ccccc31)Cc1ccccc1-2 | 2% | 31% | 21.7% | 3% | 19% | 35% | -3% | 5% | -22.6% | 4% | 3% | 20.4% | 7% | 29% | 24.4% | 3% | 20% | 30.7%
CN1CC[C@@H](c2ccccc2)[C@@H](O)C1 | 0% | -11% | 6.3% | 4% | -4% | 12% | 2% | -10% | 49.1% | -3% | -11% | -1.15% | 0% | -3% | 3.5% | -1% | -29% | 9.55%
Cc1c2ccccc2c(CO)c2cc(F)c3ccccc3c12 | 71% (active) | 98% (active) | 71.5% (active) | 95% (active) | 99% (active) | 34% | 97% (active) | 99% (active) | 84.2% (active) | 87% (active) | 98% (active) | 31.9% | 91% (active) | 98% (active) | 85% (active) | 95% (active) | 98% (active) | 92.7% (active)
N#CCCN(CCC#N)Cc1cc(-c2ccccc2)ccc1O | 5% | 55% | 87.5% (active) | 1% | 19% | 55% | -2% | 59% | 59.5% | -8% | -8% | -14.9% | 1% | 44% | 85.2% (active) | -9% | 28% | 82.2% (active)
